Screening data as filed in PubChem BioAssay.
This is a sample that favours compounds with a hit; in the whole collection about 11% have one here.
RORg inh = blocks mouse ROR gamma transcriptional activity. Drosophila S2 Gal4-RORgamma UAS-luciferase reporter, 20 h. P51450. 310,000 compounds, 5.4% hits. AID 2551. Potency, µM (titrated, usually from 53.6 µM), for inactives: at the top dose activity change, negative = inhibition, actives largely listed as inhibitors; note: potency is the fitted concentration of half-maximal effect; % is set by controls: 0 for no effect and ±100 for the full control effect; nearly all actives have a fitted effect of over 60% in size
Target sequence (P51450 whole entry, looked up, the tested form may be a part): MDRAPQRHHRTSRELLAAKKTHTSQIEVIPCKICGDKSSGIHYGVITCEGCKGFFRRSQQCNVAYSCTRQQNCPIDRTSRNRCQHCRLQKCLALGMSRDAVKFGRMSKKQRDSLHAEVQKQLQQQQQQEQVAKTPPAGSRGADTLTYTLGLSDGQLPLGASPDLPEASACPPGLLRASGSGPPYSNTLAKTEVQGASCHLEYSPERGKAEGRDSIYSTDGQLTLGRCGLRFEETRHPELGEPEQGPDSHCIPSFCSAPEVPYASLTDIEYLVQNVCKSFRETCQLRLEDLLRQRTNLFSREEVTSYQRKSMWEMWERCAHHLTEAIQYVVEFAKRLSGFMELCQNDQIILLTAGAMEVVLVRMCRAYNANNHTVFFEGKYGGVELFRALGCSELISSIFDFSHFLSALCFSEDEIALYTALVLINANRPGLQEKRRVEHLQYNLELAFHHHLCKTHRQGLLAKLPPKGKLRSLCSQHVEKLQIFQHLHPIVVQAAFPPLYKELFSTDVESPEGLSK
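Stable Schneider cell line, Gal4 DNA-binding domain fused to ROR gamma, UAS-luciferase. Cmpd 1 hr RT → CuSO4 700 uM final → 20 hr RT → luciferase reagent 10 min → luminescence.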
MCF10A rerep = inducers of DNA re-replication in MCF 10A breast cells. MCF 10A DNA re-replication, Hoechst nuclear intensity, 48 h. Potency, µM (series often up to 46.1 µM), for inactives: at the highest dose activity, positive = re-replication, hits mostly activators. 350,000 compounds, 2.9% hits. AID 624296; note: potency is the fitted concentration of half-maximal effect; % of control where 0% means no effect; nearly all actives have a fitted effect of over 50% in size
Gal4-VP16 FLuc = Gal4-VP16 reporter inhibition counter-screen | Drosophila S2 Gal4-VP16 UAS-luciferase, luminescence, 20 h | Potency, µM (series often up to 53.6 µM), inactives show at the highest dose activity, negative = inhibition, most hits filed as inhibitors | 310,000 compounds, 3.5% hits | AID 2546;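 note: Gal4-VP16 expression switched on by copper sulfate through the metallothionein promoter; potency is the fitted concentration of half-maximal effect; % is set by controls: 0 for no effect and ±100 for the full control effect; nearly all actives have a fitted effect of over 50% in size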
IL1B secr inh = blocks inflammasome-driven IL-1 beta release; THP-1 LPS/ATP IL-1B secretion, AlphaLISA, 16 h; stronger effect = lower value; activity change, % at 57.5 µM; 360,000 compounds, 4.7% hits; AID 743279; in the data active = activity change below about -50%; inconclusive = mostly about -30% to -49%; note: % is set by controls: 0 for no effect and ±100 for the full control effect
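THP-1 cells pretreated 1 hr with compounds (up to 57.5 uM final), then stimulated with LPS (250 ng/mL final) plus ATP (1.25 mM final); secreted IL-1B measured by AlphaLISA after 16 hr, decreased signal indicating inhibition.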
SW480 rereplic = induces DNA re-replication in SW480 colon adenocarcinoma cells | SW480 DNA re-replication, Hoechst DNA content imaging, 48 h | Potency, µM (highest dose often 46.1 µM), for inactives: at the highest dose re-replication activation, hits mostly activators | 340,000 compounds, 1.8% hits; note: potency is the fitted concentration of half-maximal effect; % of control where 0% means no effect; nearly all actives have a fitted effect of over 55% in size
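DNA re-replication was detected as more nuclei of elevated Hoechst intensity after 48 hr exposure to compound (23 nL pinned per well of 250 cells).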
* = called active by the depositor; ? = inconclusive; nt = no result given; [ ] = dose if it differs, or a comment. Unless noted, calls come from the whole dose curve; as a rule, active = well fitted curve in the direction sought with a large enough effect; inconclusive = small, poorly fitted or top-dose-only effect, or another doubt; inactive = no such curve, though single readings can be large; an effect the other way counts as inactive or inconclusive.

SMILES	RORg inh	MCF10A rerep	Gal4-VP16 FLuc	IL1B secr inh	SW480 rereplic
O=C(CSc1nc2ccccc2c(=O)n1CC1CCCO1)NCC1CCCO1 (stereo unspecified)	15%	0%	0%	0	-8%
CCN1CCCC1CNC(=O)CN(C)S(=O)(=O)c1ccc(Cl)cc1 (stereo unspecified)	-17%	7%	-13%	5	-5%
CCOC(=O)C1=CNS(=O)(=O)NC1c1ccc(C)cc1 (stereo unspecified)	nt	8%	nt	1	-1%[9.22 µM]
COCCNC(=S)N/N=C(\C)c1ccc(O)cc1	22µM*	15%	?	8	?
CCOC(=O)CS(=O)(=O)c1ccccc1	5%	-7%	1%	?	-5%
O=C1[C@@H]2Cc3c([nH]c4ccccc34)C(c3ccccc3)N2C(=O)CN1C1CCN(Cc2ccccc2)CC1 (stereo partly specified)	2.8µM*	?	?	-66*	?
CN(Cc1ccccc1)C(=O)c1[nH]cnc1C(=O)NCC(=O)OCc1ccccc1	11µM*	0%	-30%	2	-3%
COc1ccc(C(=O)c2cn[nH]c2-c2ccc(C)cc2O)cc1	8%	4%	6%	-19	-4%
Cc1cc(OCC(=O)Nc2ccccc2C(N)=O)c2c(C)cc(=O)oc2c1	-3%	-9%	3%	-12	6%
CC(=O)c1cccc(S(=O)(=O)N2CCn3cccc3C2C)c1 (stereo unspecified)	nt	-11%	nt	-11	-9%
COc1ccc(-c2cc(-c3ccc(OC)c(OC)c3)n[nH]2)c(O)c1	4µM*	?	?	-7	1%
COc1ccc(-n2c(=S)[nH]c3ncccc3c2=O)cc1	?	3%	-2%	0	-7%
Cc1cccc2cc(CN(Cc3ccc(F)cc3)Cc3nnnn3C3CCCC3)c(=O)[nH]c12	18%	-5%	-1%	13	1%
CC(=O)Nc1ccc(S(=O)(=O)NC2=C(N3CCN(c4ccc(F)cc4)CC3)C(=O)c3ccccc3C2=O)cc1	-40%	16µM*	-10%	-7	16µM*
CCOC(=O)c1[nH]c(C)c(C(=O)OCC(=O)NC(C)c2ccc(F)cc2)c1C (stereo unspecified)	nt	?	nt	0	9.2µM*
CC(NCC(=O)Nc1cc(S(=O)(=O)N2CCOCC2)ccc1Cl)c1ccc(Cl)cc1Cl (stereo unspecified)	nt	?	nt	-52*	-1%
COc1ccc(NC(=O)c2cc3ccccc3cc2O)cc1	11%	4.6µM*	-18%	-99*	?
O=C(NNc1nc2ccc(Cl)cc2s1)c1cc(-c2cccs2)nc2ccccc12	1.1µM*	18µM*	?	174	?
CC(=O)NCCc1nc2ccccc2n1Cc1ccc(Cl)cc1	22%	4%	1%	16	-4%
Cc1ccc(N2C(=O)C3C4C=CC(CNC(=S)Nc5ccc(Cl)cc5)(O4)C3C2=O)cc1 (stereo unspecified)	7.1µM*	?	3.2µM*	-19	28%
Cc1cc(C)c2nc(N3CCCC(C(=O)N4CCN(c5ncccn5)CC4)C3)sc2c1 (stereo unspecified)	18%	15µM*	5%	?	14%
COc1ccc(C(=O)Nc2nc3cc4c(cc3s2)OCCO4)c(OC)c1	0.028µM*	4.1µM*	0.4µM*	?	16%
COC(=O)c1ccc(NC(=O)COc2ccc([N+](=O)[O-])cc2)cc1	-44%	0%	10µM*	5	-14%
Clc1ccccc1OCCCCN1CCNCC1	-5%	21µM*	-2%	-16	-44%
CC1CCC2C(=O)N3CCCC3C(=O)N2C1c1ccc(Br)cc1 (stereo unspecified)	-1%[10 µM]	nt	4%[10 µM]	nt	nt
SMILES	RORg inh	MCF10A rerep	Gal4-VP16 FLuc	IL1B secr inh	SW480 rereplic
COc1ccc(NC(=O)COc2cc(C)cc(C)c2)cc1S(=O)(=O)N1CCCCC1	nt	21µM*	nt	-8	5.8µM*
COc1cccc(NC(=S)NN=C2CCCCCC2)c1	13µM*	-1%	?	33	-11%
O=C(Nc1nnc([C@@H]2C[C@H](O)[C@@H](CO)O2)s1)Nc1ccccc1Oc1ccccc1	nt	nt	nt	0	nt
Fc1cccc(F)c1/C=N/NC(=S)Nc1cccnc1	1.3µM*	-1%	3.5µM*	-7	0%
O=C(Cn1c(=S)[nH]c2ccccc2c1=O)N1CCc2ccccc2C1	-15%	7%	9%	25	-13%
COc1ccc(OC)c(NC(=S)N(CCc2c(C)[nH]c3ccc(C)cc23)Cc2cccs2)c1	10µM*	12%	17%	-29	1%
C[C@]12C=CC(=O)C=C1CC[C@@H]1[C@H]3C[C@@H](O)[C@](O)(C(=O)CO)[C@@]3(C)C[C@H](O)[C@]12F	2%[16.9 µM]	nt	0%[17 µM]	nt	nt
Cc1ccc(CNC(=O)Nc2ccc(F)cc2)n1C	-10%	-2%	-2%	29	-5%
COc1ccc(-c2[nH]ncc2N=Nc2ccccc2)cc1	-2%	9%	?	-68*	?
CC1CCC(C(C)C)C(OC(=O)C[n+]2cc(-c3ccc(Cl)cc3)n3c2CCCCC3)C1 (stereo unspecified)	-105%	?	10µM*	-91*	?
Cc1cc(C)n(CC(=O)NC2C(=O)N3C(C(=O)O)=C(CSc4nnc(C)s4)CSC23)n1 (stereo unspecified)	-9%	0.73µM*	-7%	0	-6%
COc1cc(C(C)=O)ccc1OCC(=O)Nc1ccc(Cl)c(S(=O)(=O)N2CCOCC2)c1	nt	4%	nt	0	?
COc1ccc(CNC(=O)CN(Cc2ccccc2)S(=O)(=O)c2ccc(Cl)cc2)cc1	6%	-1%	-11%	-16	-1%
CC(NC(=O)CN(c1cccc(C(F)(F)F)c1)S(=O)(=O)c1ccc(Cl)c([N+](=O)[O-])c1)c1ccccc1 (stereo unspecified)	?	?	?	-91*	?
Cc1cc(=O)[nH]c(=S)n1-c1ccccc1	-26%	?	0%	7	?
Cc1ccc(-n2cnc(N)c2C(=O)c2cccc([N+](=O)[O-])c2)cc1	-37%	15µM*	-13%	nt	?
O=C(O)C1C2CCC(C2)C1C(=O)NCCC1=CCCCC1 (stereo unspecified)	-5%	-4%	-14%	-3	0.52µM*
CC(=O)Cn1ncc(Br)c(Br)c1=O	11µM*	2.1µM*	0%[10 µM]	-96*	3.7µM*
CCCCC[C@H]1CN(C2CCCCC2)C(=O)[C@@H]1CC(=O)NCc1ccccc1	-1%	?	-9%	?	-14%
Cc1ccc(C(=O)COC(=O)c2cnccn2)cc1	43%	10%	4%	25	-6%
CCOC(=O)N1CCN(C(=O)c2ccc(Cn3c(=S)[nH]c4cc(C(=O)OC)ccc4c3=O)cc2)CC1	-41%	0%	-13%	4	-12%
COc1ccc(Cn2nnnc2CN(Cc2cc3cc(C)ccc3[nH]c2=O)C2CCCC2)cc1	35%	23µM*	?	-61*	14%
COCCn1c(=O)c(-c2ccc(F)cc2)nc2cnc(Oc3ccccc3)nc21	?	nt	1%	nt	nt
Oc1cccc(Nc2nc(-c3ccccc3)nc3ccccc23)c1	-36%	?	-15%	-91*	4%
Cc1noc(C)c1C(=O)N1CCC[C@@]2(CCN(C(=O)Nc3cccc(C#N)c3)C2)C1	27%	nt	-1%	nt	nt
CCc1nc2ccc(C(=O)NCCOc3ccc(OC)cc3)cn2c1N(C=O)Cc1ccc(OC)cc1	nt	nt	nt	0	nt
Cc1ccc2nc3c(cc(C(=O)NCCN4CCOCC4)c(=N)n3CCCN3CCOCC3)c(=O)n2c1	0%	?	0%	-8	1.8µM*
